According to PubChem BioAssay (Tox21):
A number with no mark means an inactive call. Inconclusive results are not listed. Where a call stands in place of a potency, no number is given. Active and inactive are the calls of the source. Unless noted, the call rests on the fitted dose curve.

Assays:
[1] = Nuclear factor erythroid 2-related factor 2/antioxidant responsive element (Nrf2/ARE) small molecule agonists: qHTS cell viability counter screen in human keratinocytes (AID 1919968; active means well fitted curve in the direction sought with a large enough effect in the repeat runs; an effect the other way counts as inactive or inconclusive; further: nearly all actives have a fitted effect of over 55% in size; further: potency means the concentration at half of the fitted maximal effect)
Summary of the method: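 After a 5 h attachment period, ARE-reporter keratinocytes were dosed with compounds in DMSO and then cultured 23 h at 37 C. Cell viability came from CellTiter-Fluor signal read after a further 1 h.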

[2] = Nuclear factor erythroid 2-related factor 2/antioxidant responsive element (Nrf2/ARE) small molecule agonists: luciferase reporter gene qHTS assay in human keratinocytes (AID 1919969); further: nearly all actives have a fitted effect of over 35% in size
[3] = molecular target: Gonadotropin-releasing hormone receptor (Homo sapiens) (UniProt P30968); assay: Human gonadotropin-releasing hormone receptor (GnRHR) small molecule agonists, calcium flux assay in GnRHR-HEK293 cells (AID 1920063); further: nearly all actives have a fitted effect of over 35% in size
Sequence of Gonadotropin-releasing hormone receptor (Homo sapiens) (P30968 whole entry, looked up): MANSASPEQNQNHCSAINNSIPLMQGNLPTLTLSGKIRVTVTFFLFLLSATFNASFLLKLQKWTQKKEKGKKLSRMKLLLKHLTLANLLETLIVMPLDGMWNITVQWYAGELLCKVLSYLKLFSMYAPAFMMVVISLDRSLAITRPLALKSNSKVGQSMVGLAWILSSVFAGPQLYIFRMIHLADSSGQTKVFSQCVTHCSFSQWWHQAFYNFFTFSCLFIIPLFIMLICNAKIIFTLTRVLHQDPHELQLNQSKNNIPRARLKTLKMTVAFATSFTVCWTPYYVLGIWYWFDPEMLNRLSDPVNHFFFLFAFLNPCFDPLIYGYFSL
Summary of the method: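 We seeded human GnRHR-expressing HEK293 cells for 18 hours, loaded them with calcium dye for an hour at 37 C, added test compounds, and recorded fluorescence intensity kinetically for three minutes.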

[4] = molecular target: KiSS-1 receptor (Homo sapiens) (UniProt Q969F8); assay: Human kisspeptin (KISS1R) small molecule agonists, calcium flux assay in KISS1R-HEK293 cells (AID 1920064; active means well fitted curve in the direction sought with a large enough effect in the repeat runs; an effect the other way counts as inactive or inconclusive)
Sequence of KiSS-1 receptor (Homo sapiens) (Q969F8 whole entry, looked up): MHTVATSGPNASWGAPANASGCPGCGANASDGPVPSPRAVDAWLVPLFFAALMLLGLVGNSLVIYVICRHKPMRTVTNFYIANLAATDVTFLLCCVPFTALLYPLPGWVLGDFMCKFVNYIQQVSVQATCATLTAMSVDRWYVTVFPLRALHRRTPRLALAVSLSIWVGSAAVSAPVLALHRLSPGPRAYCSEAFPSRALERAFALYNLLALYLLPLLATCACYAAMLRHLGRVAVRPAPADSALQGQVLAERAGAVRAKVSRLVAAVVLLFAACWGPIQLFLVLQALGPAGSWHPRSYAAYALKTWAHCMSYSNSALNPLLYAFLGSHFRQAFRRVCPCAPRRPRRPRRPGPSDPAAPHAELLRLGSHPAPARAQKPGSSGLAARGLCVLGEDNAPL
Summary of the method: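 Kinetic calcium assay, 1 s sampling over 3 min at Ex/Em 480/540, in HEK293 cells engineered with human KISS1R; compounds delivered in DMSO after 1 h dye loading.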

[5] = G protein-coupled receptor (GPCR) small molecule agonists, calcium flux assay: HEK293 wild type cell line counter screen (AID 1920065)
Summary of the method: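 Calcium-sensitive dye, loaded 1 h at 37 C into cells cultured 18 h, reports compound-evoked calcium release as fluorescence (Ex/Em 480/540), measured over 3 min. Agonist mode; 15-point titrations, triplicate.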

[6] = p53 small molecule agonists, cell-based qHTS assay with human liver microsomes (AID 1963577)
Summary of the method: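 p53RE-bla cells, 4,000/well, compound added after 5 h, with human liver microsomes 0.5 mg/mL and NADPH 0.5 mg/mL final; 16 h at 37 C, then LiveBLAzer 2 h RT, fluorescence.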

[7] = p53 small molecule agonists, cell-based qHTS assay with rat liver microsomes (AID 1963578)
Summary of the method: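 p53RE-bla cells, 4,000/well, pre-incubated 5 h, then given compounds plus rat liver microsomes (0.5 mg/mL final) and NADPH (0.5 mg/mL final). Incubation 16 h at 37 C; beta-lactamase reporter read by LiveBLAzer fluorescence after 2 h at room temperature.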

[8] = p53 small molecule agonists, cell-based qHTS assay with rat liver microsomes: qHTS cell viability counter screen (AID 1963580); further: nearly all actives have a fitted effect of over 45% in size
Summary of the method: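 p53RE-bla HCT-116 cells were exposed 16 h at 37 C to compounds with rat liver microsomes (0.5 mg/mL) and NADPH (0.5 mg/mL). Viability was measured in the same wells as ATP content by CellTiter-Glo luminescence.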

[9] = p53 small molecule agonists, cell-based qHTS assay: qHTS cell viability counter screen (AID 1963581); further: nearly all actives have a fitted effect of over 45% in size
Summary of the method: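 Following 5 h attachment, HCT-116 p53RE-bla cells took up compound for 16 h at 37 C; the reporter was read with B/G FRET substrate (2 h RT), and viability then via CellTiter-Glo ATP luminescence.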

[10] = p53 small molecule agonists, cell-based qHTS assay (AID 1963582; active means well fitted activation curve with a large enough effect in the signal ratio in the repeat runs, not every such curve was filed as active; the % refers to the signal ratio)
Summary of the method: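 In this cell-based concentration-response screen, a p53 response element drives beta-lactamase; cells received DMSO-borne compounds after 5 h culture and were incubated a further 16 h before FRET substrate development.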

[11] = molecular target: 5-hydroxytryptamine receptor 2A (Homo sapiens) (UniProt P28223); assay: 5-hydroxytryptamine receptor 2A (HTR2A) small molecule agonists, cell-based qHTS assay (AID 1963587); further: nearly all actives have a fitted effect of over 30% in size
Sequence of 5-hydroxytryptamine receptor 2A (Homo sapiens) (P28223 whole entry, looked up): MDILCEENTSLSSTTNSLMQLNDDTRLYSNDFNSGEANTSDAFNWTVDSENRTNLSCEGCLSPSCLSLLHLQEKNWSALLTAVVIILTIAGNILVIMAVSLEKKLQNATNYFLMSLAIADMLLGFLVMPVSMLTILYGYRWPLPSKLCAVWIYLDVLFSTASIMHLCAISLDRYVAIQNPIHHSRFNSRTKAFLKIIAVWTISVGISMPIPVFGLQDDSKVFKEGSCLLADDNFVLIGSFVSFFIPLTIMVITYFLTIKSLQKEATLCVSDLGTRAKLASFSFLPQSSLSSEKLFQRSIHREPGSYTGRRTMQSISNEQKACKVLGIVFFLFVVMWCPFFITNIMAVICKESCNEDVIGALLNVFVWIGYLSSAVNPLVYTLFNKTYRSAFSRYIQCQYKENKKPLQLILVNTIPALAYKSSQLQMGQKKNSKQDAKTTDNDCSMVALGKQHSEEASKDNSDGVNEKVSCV
Summary of the method: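 CHO cells stably expressing human HTR2A, plated 18 h, loaded with calcium dye 1 h at 37 C. Agonist mode: compounds added and intracellular calcium fluorescence recorded kinetically for 2 min at 1 sec intervals.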

[12] = molecular target: Muscarinic acetylcholine receptor M1 (Homo sapiens) (UniProt P11229); assay: Cholinergic receptor muscarinic 1 (CHRM1) small molecule antagonists, cell-based qHTS assay (AID 1963588); further: nearly all actives have a fitted effect of over 40% in size
Sequence of Muscarinic acetylcholine receptor M1 (Homo sapiens) (P11229 whole entry, looked up): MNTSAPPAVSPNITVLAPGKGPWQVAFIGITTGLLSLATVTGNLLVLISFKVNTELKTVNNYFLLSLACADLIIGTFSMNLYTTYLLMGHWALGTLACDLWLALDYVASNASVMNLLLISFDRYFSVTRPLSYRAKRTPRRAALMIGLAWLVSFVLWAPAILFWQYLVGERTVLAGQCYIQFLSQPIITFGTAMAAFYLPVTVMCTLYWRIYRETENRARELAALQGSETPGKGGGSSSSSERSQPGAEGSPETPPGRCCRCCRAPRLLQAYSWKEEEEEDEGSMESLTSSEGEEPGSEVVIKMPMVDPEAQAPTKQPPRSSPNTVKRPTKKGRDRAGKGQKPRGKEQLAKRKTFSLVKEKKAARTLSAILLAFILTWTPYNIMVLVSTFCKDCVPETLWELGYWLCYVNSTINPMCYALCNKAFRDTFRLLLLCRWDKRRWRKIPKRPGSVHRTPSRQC
Summary of the method: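 CHRM1-CHO calcium-flux assay, antagonist mode. Cells were seeded 18 h, dye-loaded 1 h at 37 C and given compound for 5 min at RT, then acetylcholine was added at 50nM. FDSS fluorescence was read 3 min; 15 concentrations, three runs.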

[13] = molecular target: Muscarinic acetylcholine receptor M1 (Homo sapiens) (UniProt P11229); assay: Cholinergic receptor muscarinic 1 (CHRM1) small molecule agonists, cell-based qHTS assay (AID 1963589); further: nearly all actives have a fitted effect of over 35% in size
Summary of the method: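 Measures agonist-induced intracellular calcium rise. Stable human CHRM1 CHO line, 1 h dye load at 37 C, compounds from DMSO, kinetic fluorescence read.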

[14] = cAMP Responsive Elements (CRE) small molecule agonists, cell-based qHTS assay (AID 1963590)
Summary of the method: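 A CRE-responsive beta-lactamase reporter in HEK 293T cells was used. Treatment ran 3 h at 37 C; detection used LiveBLAzer B/G FRET substrate for 2 h at room temperature.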

[15] = cAMP Responsive Elements (CRE) small molecule antagonists, cell-based qHTS assay (AID 1963591; active means well fitted inhibition curve with a large enough effect in the signal ratio in the repeat runs, not every such curve was filed as active; the % refers to the signal ratio)
Summary of the method: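 HEK293T cells carrying a CRE-driven beta-lactamase reporter receive compound and NKH477 (0.25 uM final) for 3 h. Fluorescence from LiveBLAzer B/G FRET substrate is read after 2 h at room temperature.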

[16] = molecular target: Beta-2 adrenergic receptor (Homo sapiens) (UniProt P07550); assay: Adrenergic beta2 receptor (ADRB2) small molecule antagonists, cell-based qHTS assay (AID 1963592); further: series mostly up to about 92 µM; nearly all actives have a fitted effect of over 50% in size
Sequence of Beta-2 adrenergic receptor (Homo sapiens) (P07550 whole entry, looked up): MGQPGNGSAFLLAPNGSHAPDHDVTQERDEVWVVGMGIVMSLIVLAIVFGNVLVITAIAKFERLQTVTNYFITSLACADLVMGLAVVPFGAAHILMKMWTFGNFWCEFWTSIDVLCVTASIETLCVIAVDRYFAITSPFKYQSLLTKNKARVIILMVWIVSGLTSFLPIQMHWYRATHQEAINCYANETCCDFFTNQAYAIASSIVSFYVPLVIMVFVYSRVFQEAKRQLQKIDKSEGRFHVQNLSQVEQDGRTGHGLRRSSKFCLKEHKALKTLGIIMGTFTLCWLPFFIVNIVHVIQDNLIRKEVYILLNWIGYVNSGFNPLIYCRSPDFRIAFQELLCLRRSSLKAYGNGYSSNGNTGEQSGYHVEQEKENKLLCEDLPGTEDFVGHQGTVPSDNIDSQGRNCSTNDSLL
Summary of the method: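 Cells (CHO, stable ADRB2 overexpression) incubated 18-20hr at 37C; compounds added from DMSO; agonist mix (1nM isoproterenol, 100uM IBMX, 25uM Ro-20-1724) added; 0.5hr RT; d2-cAMP and anti-cAMP-cryptate added; 1hr RT; 665/615 nm read.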

[17] = molecular target: D(2) dopamine receptor (Homo sapiens) (UniProt P14416); assay: Dopamine D2 receptor (DRD2) small molecule agonists, cell-based qHTS assay (AID 1963594); further: nearly all actives have a fitted effect of over 35% in size
Sequence of D(2) dopamine receptor (Homo sapiens) (P14416 whole entry, looked up): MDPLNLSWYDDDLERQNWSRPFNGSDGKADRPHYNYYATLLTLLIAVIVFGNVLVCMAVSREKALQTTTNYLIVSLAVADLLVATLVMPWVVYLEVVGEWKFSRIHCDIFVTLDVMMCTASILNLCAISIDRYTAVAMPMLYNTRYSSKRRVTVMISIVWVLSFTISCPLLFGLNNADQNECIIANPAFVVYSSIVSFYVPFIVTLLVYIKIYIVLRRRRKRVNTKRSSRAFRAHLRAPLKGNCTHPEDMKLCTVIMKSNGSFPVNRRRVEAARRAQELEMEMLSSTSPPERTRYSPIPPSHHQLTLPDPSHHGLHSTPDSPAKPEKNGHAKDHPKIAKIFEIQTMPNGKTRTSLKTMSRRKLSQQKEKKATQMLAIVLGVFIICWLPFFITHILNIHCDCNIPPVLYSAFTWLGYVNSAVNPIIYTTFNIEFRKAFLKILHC
Summary of the method: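 HEK293 cells stably expressing human DRD2, pre-treated with PDE inhibitor Ro20-1724 (0.1 mM final) and compound 10 min at room temperature, then stimulated with NKH477 (200nM […]) for 30 min. cAMP read by HTRF (665/620 nm).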

[18] = molecular target: D(2) dopamine receptor (Homo sapiens) (UniProt P14416); assay: Dopamine D2 receptor (DRD2) small molecule antagonists, cell-based qHTS assay (AID 1963595; active means well fitted inhibition curve with a large enough effect in the signal ratio in the repeat runs, with a control signal flat; the % refers to the signal ratio)
Summary of the method: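 Human DRD2 antagonist qHTS measuring cAMP by HTRF. The cells are exposed to compound for 10 min, then to NKH477 (200 nM) and quinpirole (12 nM) for 30 min at RT, with Ro20-1724 (0.1 mM) present throughout.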

[19] = molecular target: Beta-2 adrenergic receptor (Homo sapiens) (UniProt P07550); assay: Adrenergic beta2 receptor (ADRB2) small molecule agonists, cell-based qHTS assay (AID 1963593);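 further: CHO cells stably overexpressing human ADRB2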
Summary of the method: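 CHO cells stably over-expressing ADRB2 were plated overnight at 37C, then dosed with compounds plus a stimulation mix containing 100uM IBMX and 25uM Ro-20-1724 for 0.5hr at room temperature. cAMP was measured by HTRF competition, 1hr.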

[20] = molecular target: 5-hydroxytryptamine receptor 2A (Homo sapiens) (UniProt P28223); assay: 5-hydroxytryptamine receptor 2A (HTR2A) small molecule antagonists, cell-based qHTS assay (AID 1963586); further: nearly all actives have a fitted effect of over 45% in size
Summary of the method: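 Antagonist-mode intracellular calcium assay: DOI (4 nM) added after 5 min compound pre-incubation at room temperature to dye-loaded HTR2A-CHO cells. Fluorescence followed for 3 min, sampled every second.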

Row | Compound | Potency [1] | Potency [2] | Potency [3] | outcome [4] | outcome [5] | Potency [6] | Potency [7] | Potency [8] | Potency [9] | Potency [10] | Potency [11] | Potency [12] | Potency [13] | Potency [14] | Potency [15] | Potency [16] | Potency [17] | Potency [18] | Potency [19] | Potency [20]
1 | Cc1c(NC(C)C)c(=O)n(-c2ccccc2)n1C | inactive | inactive | inactive | inactive | inactive | inactive | inactive | inactive | inactive | inactive | inactive | inactive | inactive | inactive | inactive | inactive | inactive | inactive |  | 
2 | CC(=O)O[C@H]1CC[C@@]2(C)C(=CC[C@@H]3[C@@H]2CC[C@]2(C)C(C(C)=O)=CC[C@@H]32)C1 | inactive | inactive | inactive | inactive | inactive | inactive | inactive | inactive | inactive | inactive | inactive | inactive | inactive | inactive | inactive | inactive |  | inactive | inactive | 
3 | CCCCCCCCCCCCCC(=O)OCC(O)CO (centres undefined) | inactive | inactive | inactive | inactive | inactive | inactive | inactive | inactive | inactive | inactive | inactive | inactive |  | inactive | inactive | inactive | inactive | inactive |  | inactive
4 | Clc1cccnc1 | inactive | inactive | inactive | inactive | inactive | inactive | inactive | inactive | inactive | inactive | inactive |  | inactive | inactive | inactive | inactive | inactive | inactive |  | inactive
5 | CCCCCc1ccc(N)cc1 | inactive | inactive | inactive | inactive | inactive | inactive | inactive | inactive | inactive | inactive |  |  | inactive |  | inactive | inactive | inactive | inactive | inactive | inactive
6 | COc1cc2c(N3CCN(C(=O)Nc4ccc(OC(C)C)cc4)CC3)ncnc2cc1OCCCN1CCCCC1 | 23.7 µM (active) | inactive | inactive | inactive | inactive | inactive | inactive | inactive | inactive | inactive | inactive | inactive | inactive |  | inactive |  | inactive |  |  | inactive
7 | CC(C)(C)NCC(O)COc1ccc(NC(=O)NC2CCCCC2)cc1 (centres undefined) | inactive | inactive | inactive | inactive | inactive | inactive | inactive | inactive | inactive | inactive | inactive | inactive | inactive | inactive | inactive |  |  | inactive |  | inactive
8 | Cc1cc(C)c(C=O)c(C)c1 | inactive | inactive | inactive | inactive | inactive | inactive | inactive | inactive | inactive | inactive | inactive | inactive |  | inactive | inactive | inactive | inactive | inactive |  | inactive
9 | O=C1c2ccccc2C(=O)C1c1ccc(Br)cc1 | inactive | inactive | inactive | inactive | inactive | inactive | inactive | inactive | inactive | inactive | inactive | inactive | inactive |  |  | inactive | inactive | inactive | inactive | inactive
10 | CCN(CC)C(=O)N1CCN(C)CC1 | inactive | inactive | inactive | inactive | inactive | inactive | inactive | inactive | inactive | inactive | inactive | inactive |  | inactive | inactive | inactive | inactive | inactive | inactive | inactive
11 | COc1cc2[nH]c(=O)[nH]c(=O)c2cc1OC | inactive | inactive | inactive | inactive | inactive | inactive | inactive | inactive | inactive | inactive | inactive | inactive | inactive |  | inactive |  |  | inactive |  | inactive
12 | Cc1nc(-c2ccc(Cl)cc2)oc1COC(C)(C)C(=O)O | inactive | inactive | inactive | inactive | inactive | inactive | inactive | inactive | inactive | inactive | inactive | inactive | inactive |  | inactive | inactive | inactive | inactive | inactive | inactive
13 | CC(C)(O)c1ccc(CNC(=O)c2cccnc2Oc2ccc(F)cc2)cc1 | inactive | inactive | inactive | inactive | inactive | inactive | inactive | inactive | inactive | inactive | inactive | inactive | inactive |  |  | inactive | inactive | inactive |  | inactive
14 | COc1ccc(C(=O)Nc2nc3ccccc3c(NCc3ccccc3)c2C#N)cc1 | inactive | inactive | inactive | inactive | inactive | inactive | inactive | inactive | inactive | inactive | inactive | inactive | inactive |  |  |  | inactive | inactive |  | inactive
15 | CCOC(=O)C(=O)CCCCCCl | inactive | inactive | inactive | inactive | inactive | inactive | inactive | inactive | inactive | inactive | inactive | inactive | inactive | inactive | inactive | inactive | inactive | inactive | inactive | 
